Source: PubChem
Cruzain inh Det: blocks cruzain activity in presence of Triton detergent; P25779; purified cruzain, Z-FR-AMC fluorescence, 0.01% Triton; Potency, µM, for the others: max response, negative = inhibition, usual class: inhibitors; hit rate 0.43% among 200,000; AID 1478;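 also: plate controls were neutral wells for no effect and buffer without enzyme for full effect; nearly all actives have a fitted effect of over 40% in size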
Target sequence (P25779 123-467 limits assumed): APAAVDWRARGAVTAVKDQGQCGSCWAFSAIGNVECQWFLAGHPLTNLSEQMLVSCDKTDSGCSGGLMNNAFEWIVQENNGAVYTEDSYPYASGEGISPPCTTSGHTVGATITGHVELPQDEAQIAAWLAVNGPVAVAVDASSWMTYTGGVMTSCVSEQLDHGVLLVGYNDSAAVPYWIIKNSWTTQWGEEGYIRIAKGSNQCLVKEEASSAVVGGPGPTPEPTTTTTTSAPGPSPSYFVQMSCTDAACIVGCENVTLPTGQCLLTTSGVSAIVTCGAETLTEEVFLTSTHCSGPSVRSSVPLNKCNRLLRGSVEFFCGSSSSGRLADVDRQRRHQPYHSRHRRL
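Z-FR-AMC hydrolysis (2 uM substrate) by cruzain (1.5 nM) monitored kinetically at ex 360/em 450 nm after 15 min room-temperature compound exposure; 0.01% Triton X-100, pH 5.5, 5 mM DTT.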
Cruzain inh noDet: blocks cruzain activity in detergent-free assay; purified cruzain, Z-FR-AMC fluorescence, no detergent; hit rate 2.3% among 200,000; Potency, µM, without a hit: max response, negative = inhibition, most hits filed as inhibitors;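 also: plate controls were enzyme without inhibitor for no effect and buffer without enzyme for full effect; nearly all actives have a fitted effect of over 40% in size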
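Purified cruzain at 1.5 nM, pre-incubated 15 min with compound at room temperature in 100 mM sodium acetate pH 5.5, 5 mM DTT, 0.00005% Triton X-100. Reaction started with 2 uM Z-FR-AMC; AMC fluorescence increase over 60 s gives rate.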
Starred values were filed as active, the others as inactive; ? = inconclusive. Only some compounds are listed: those with a hit (about 2.6% of all), similar ones and a draw of the others. Calls follow the shape of the dose curve; as a rule, active = well fitted curve in the direction sought with a large enough effect; inconclusive = small, poorly fitted or top-dose-only effect, or another doubt; inactive = no such curve, though single readings can be large; an effect the other way counts as inactive or inconclusive. Potency is read from the fitted curve at half-maximal effect.

SMILES	Cruzain inh Det	Cruzain inh noDet
CCOc1ccccc1CNC(=O)Cn1c(=O)oc2ccccc21	0.7%	-9.3%
O=S(=O)(Cc1ccc(Cl)cc1)NCC1CCCO1 (stereo unspecified)	5.6%	-0.6%
Cc1ccc(NC(=O)c2cnc(N3CCCCC3)c3ccccc23)cc1Cl	-12.1%	?
CCc1ccc(-c2nc(NC(=S)NC(=O)c3cccs3)sc2C)cc1	2.8%	3.98µM*
Cc1cc(C)nc(SCCC(=O)Nc2cccc3ccccc23)n1	-0.5%	0.8%
CCCCC(=O)Nc1nc(C)c(-c2csc(Nc3cc(OC)ccc3OC)n2)s1	-1.8%	?
COc1ccc(OC)c(NC(=O)C(=O)N/N=C/c2ccccc2[N+](=O)[O-])c1	1.3%	-20.0%
COc1ccc(C2=CSC3=C(C(=O)c4cccc(S(=O)(=O)N(C)C)c4)CCN23)cc1	-7.6%	25.1µM*
Cc1cc(N2CCN(C(=O)c3ccco3)CC2)nc(-c2ccccc2)n1	6.5%	-9.6%
CN(C)CCCSc1ccccc1NC(=O)/C=C\c1ccccc1	0.0%	3.7%
COCCN(CCOC)S(=O)(=O)c1ccc(C(=O)Nc2nc(-c3ccccc3)c(C(=O)c3ccccc3)s2)cc1	-0.5%	?
CCCC(=O)Nc1cc(-c2nn(C)c(=O)c3ccccc23)ccc1OC	-0.4%	-10.3%
CCOCC(=O)Nc1nc2ccc(C)cc2s1	-4.0%	3.5%
CN(C)c1ccc(/C=N/NC(=O)c2ccc(CN3C(=O)c4cccc5cccc3c45)cc2)cc1	-1.1%	3.98µM*
Cc1cc(Br)ccc1NC(=O)c1ccccc1-c1ccccc1	-7.9%	10.1%
COCC(=O)N1CCC2(CC1)CN(c1ccc(-c3ccccc3)cc1)C2	4.5%	?
COc1ccc(C2CC(c3ccccc3)=NN2C(=O)COC(=O)CNC(=O)c2ccccc2)cc1 (stereo unspecified)	8.91µM*	10µM*
Cc1ccc(NC(=O)COC(=O)c2ccccc2Nc2ccccc2)cc1	-8.6%	?
Cc1ccc(S(=O)(=O)Cn2nnnc2C(C(C)C)N2CCN(c3nc4ccccc4s3)CC2)cc1 (stereo unspecified)	-5.2%	?
O=C(NC(=S)Nc1ccc2c(c1)C(=O)c1ccccc1C2=O)c1ccc(F)cc1	0.4%	3.98µM*
Cc1cc(NC(=O)CSc2nc3c(sc4ccccc43)c(=O)n2CCc2ccccc2)n[nH]1	7.7%	7.94µM*
O=c1c2sc3ccccc3c2n(Cc2cccc(Cl)c2)c(=O)n1Cc1ccc(F)cc1	-3.6%	6.31µM*
Cc1cccc(NC(=O)CSc2nnc(NC(=O)Nc3ccccc3)s2)c1C	-0.3%	-5.5%
COc1ccc(NC(=O)Nc2nnc(-c3ccccc3SCc3ccccc3)s2)cc1	7.9%	10µM*
Cc1cc(-c2n[nH]c(=S)n2Cc2ccco2)nn1C	4.9%	-9.1%
SMILES	Cruzain inh Det	Cruzain inh noDet
CC(=O)c1ccc(NC(=O)Cn2cnc3nc4c(cc3c2=O)CC(C)CC4)cc1 (stereo unspecified)	-0.1%	-7.3%
Cc1ccc2c(c1)N(C(=O)C1CCN(S(=O)(=O)c3c(C)noc3/C=C/c3ccccc3F)CC1)CCO2	-4.9%	12.6µM*
CSC1=NSC2=NC(=O)/C(=C\c3coc4ccccc4c3=O)C(=N)N12	-23.3%	?
COc1cc2c(cc1NC(=O)c1cccc([N+](=O)[O-])c1C)oc1ccccc12	-4.8%	?
Cc1nn(-c2ccccn2)c2c1C(c1ccccc1Cl)C1=C(N2)c2ccccc2C1=O (stereo unspecified)	-2.3%	-13.5%
Cc1cccc2cc(CN(Cc3cccs3)C(=S)NCC3CCCO3)c(=O)[nH]c12 (stereo unspecified)	-8.3%	3.1%
Cc1cccc(C)c1NC(=O)Cn1nnc(-c2ccc(N3CCOCC3)cc2)n1	-4.3%	20µM*
COc1ccccc1[C@H]1C(c2cccc(C)c2)=NN(c2ccccc2)[C@@H]1CO	3.0%	17.8µM*
CC(C)CCn1c(=O)c(C(=O)N/N=C/c2cccc(F)c2)c(O)c2ccccc21	-5.6%	?
COc1ccc(OC)c(S(=O)(=O)Nc2cc3c(C(C)=O)c(C)oc3c3ccccc23)c1	-5.7%	-7.8%
COc1cccc(CNC(=O)CCc2c(C)c3cc4c(C)coc4cc3oc2=O)c1	-7.6%	4.4%
O=C1N=C(N2CCN(c3ccccc3)CC2)SC1Cc1ccccc1 (stereo unspecified)	-26.2%	-7.0%
O=C(NCc1ccc2c(c1)OCO2)C1CCN(S(=O)(=O)N2CCCCC2)CC1	-3.2%	-1.3%
CCCc1ccc(-c2cc(C(=O)Nc3ccc([N+](=O)[O-])cn3)c3ccccc3n2)cc1	-3.8%	25.1µM*
CCN(CC)c1ccc(-c2nc(-c3ccco3)no2)cc1[N+](=O)[O-]	-3.6%	15.8µM*
CC(C)NC(=O)c1ccccc1NC(=O)/C=C/c1ccc([N+](=O)[O-])cc1	5.3%	-5.3%
Cc1cccc(NS(=O)(=O)c2ccc3[nH]c4c(c3c2)CCCCCC4)c1	-4.7%	-3.6%
Cc1cccc(OCC(=O)NCCc2nc3ccccc3[nH]2)c1C	3.98µM*	3.3%
